Consider 108 sequences from PubChem BioAssay AID1508600 (Functional Genomics Laboratory (NCATS/FGL), 2020).

Among all 53,000 sequences or so, about 3,700 (7%) were called active. This is one part of a sample in which actives are shown more often than they occur.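 How the source made its calls: active means gene knockdowns whose robust z-score for IL-1 alpha signal is at least 2 or at most -2, so actives lie on both sides; inactive means the rest.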

The nature of the assay: Components of the Cytosolic LPS Sensing Pathway: Gene Identification via Genome-wide siRNA Screen.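 Further: robust z of the log signal after scaling to non-targeting control siRNA wells of the plate.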 The following applies: RAW264.7 macrophages, IL-1a HTRF, actives lie on both sides, screened at 100 nM (by protocol), cells primed 5 h with Pam3CSK4 first. A digest of the protocol:
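Cells (RAW264.7, 1×10^4 per well) were transfected with siRNA at 100 nM and cultured 48h at 37 degrees C. Pam3CSK4 was added for 5 hours; LipidA transfection followed for 24 hour. IL-1a was then measured by HTRF.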
A general note: In TR-FRET formats the signal depends on donor and acceptor labels being close together.
As to GGGUGUACAGGAUUUCCACTT against Nfyc, the z-score is 0.0255 (inactive). In the case of GGUAUCCCUAACUGGCAGUTT against Tro it was -0.849 (inactive); in that of GGAGAAAAGAGGCUUCCAGTT against Lad1, 0.754 (inactive); in that of GGCGGAGUUUUUAAUACUCTT against Upb1, 1.79 (inactive). Consider GGAUUGAGUGACGACUGACTT against Nova2, for which the z-score is 2.25 (active). With GGAAUUGUCUAACAGGCUGTT against Hoxd12 the figure was -0.025 (inactive); with GGAAGAAAAAGAUGAGAAATT against Hrc, 0.394 (inactive); with GCUACAACAAGACAAAGUCTT against Tada1, 1.84 (inactive). In the case of GGUUGGAAAUGAAAUCAAUTT against Erc2 it was 2.36 (active); in that of GGACCUGUUUGAGCAGAGGTT against Eps8l2, 0.539 (inactive). In the case of CCUGAUACCCAAAGACUCATT against Dnaic1 it was -1.38 (inactive); in that of GGCUGAAGAACUCCUACAATT against Dennd1c, 2.17 (active).

Take GGUGCUAAGCAUGAAGCCUTT against Stk16: the z-score was -1.01 (inactive). In the case of GGUUCGACGAAGAUCAGAGTT against Akap1 it was -0.634 (inactive); in that of CGGAAUGAUCACGACCGAUTT against Nsrp1, 0.133 (inactive). As to CCAAUUAUGUGAGAAGUGATT against Snx24, the z-score was 0.463 (inactive). In the case of GACUCUAAACCUAGCAGCGTT against Basp1 it was -2.34 (active); in that of GGAAUCAGAUACAAAGGAGTT against Sil1, 0.265 (inactive); in that of GGGAAAUUUACAGAAAGUGTT against Igtp, 0.956 (inactive). In the case of GGUUAUGGAGACAAAGGAUTT against Sik1 it was -1.33 (inactive); in that of GGACAUUGCUGCCUAUAUCTT against Dynll2, 0.452 (inactive). Take GCGAUGAUAAGUGCCUGGUTT against Stk31: the z-score was -1.58 (inactive). With GGAAGAGGAAUAUUACCAGTT against Marveld3 the figure was -2.16 (active); with GGACAAUGGGAGCUAUCGATT against Gpld1, -1.73 (inactive).

On to “GCCAUACUUCCCUACAAAATT against Kctd19”, for which the z-score is 0.233 (inactive).

On to “GCUUGUUUACAUCGGACUUTT against Samt2”, for which the z-score was 0.9 (inactive). In the case of GCCUUUGAGGUUAUGAUCATT against Klk7, the z-score was -1.09 (inactive). With GCUACUUUGACAUGCACACTT against Caly the figure was 2.1 (active); with GGUGCAGAGAAGAACAAGATT against Inpp1, -0.993 (inactive); with GGUAGCAUAGGCUAGCAUATT against Crcp, 0.0494 (inactive). In the case of CCAGAAACACUAGUAAAGGTT against Dppa3 it was -0.0972 (inactive); in that of GGAAGUCCUAUGAUUAAACTT against Zfand1, -0.633 (inactive); in that of GCAAGACCGAAGUCACGGATT against Krt19, 2.87 (active). Regarding GGUAAACAGAAUAGAAUCCTT against Lcmt1, the z-score was 0.622 (inactive). Turning to GGUGAAGUCACUAAUCUUUTT against Prpf19, the z-score was 1.12 (inactive). With GGGUGUCAUCCUUAUCCUGTT against Olfr655 the figure was -0.0528 (inactive); with GGCGAAGGUGUAGAAUCUCTT against Samd12, 2.48 (active); with GCAAGAAGUAUUUUCAGUATT against Galnt4, 1.34 (inactive). In the case of GCUAAUGUGGAGGACUCACTT against Chml it was -0.574 (inactive); in that of CCAUUAAAAACCCAGAGGATT against Lyve1, 0.0705 (inactive); in that of GGCGGCAAGCAACAACAAUTT against Ssbp1, 0.155 (inactive). In the case of GGCAGAUAAAGAUGGAGCATT against Ndp it was 3.69 (active); in that of CCGAGGUUGUGAAACGAUGTT against Trp63, -1.47 (inactive).

Consider GCAGUUGGGUUGGUAACUATT against Ash1l, for which the z-score was 0.101 (inactive). In the case of GCUUUUUGUGAAACUGGCCTT against Pstpip2 it was 0.191 (inactive); in that of GCUAAGUUCCAAGGCGACCTT against Serpinh1, 2.77 (active); in that of GGAGUUGUUACUCUAUUUUTT against Pkd2l2, -0.426 (inactive).

Consider GGAACAGAUGGGUGUGAAATT against Wnt2b, for which the z-score is -0.0195 (inactive). In the case of UCUGACAUUGACUCUAGCCTT against Fbxw16 it was -2.5 (active). CGGUAAACUGGUUUUACUUTT against Otulin: the z-score was 1.8 (inactive). With GCUAUUUAGUUAGUUGUGUTT against Acbd3 the figure was 0.334 (inactive). In the case of GAGUGGUUUCUAAUUCGUATT against A830031A19Rik it was 2.56 (active).

In the case of GGCACUUAAGUUUCAUAAGTT against Qars, the z-score is 0.466 (inactive). For the sequence GCGACUUCAGAUUUCAUUATT against Srsf2, the z-score was -0.439 (inactive). On to GCUCCAAAUUAAAUUUUGCTT against Irf9, for which the z-score is 0.768 (inactive).

GGUGUCUCUGAUGAAUCACTT against Syt15: the z-score is 1.21 (inactive).

For GGCCAUUUGGAAACUAUUATT against Anapc11, the z-score is -0.109 (inactive). In the case of GGCCUUUAAGAGUUUCCAUTT against A230052G05Rik it was 2.1 (active); in that of GGAAGAAGCUCUAUGCUGATT against Fbxo9, -0.589 (inactive). Consider GGCUGAAGAGGAUCGGUACTT against Atpif1, for which the z-score is 2.08 (active).

GGCAGAAAUCCAUCAGAGATT against Rtkn2: the z-score is -0.349 (inactive). GGUUCUAUGUUGACAAUCATT against Osgin2: the z-score is 0.621 (inactive). In the case of GGGAACCGCUUAUAUGUCCTT against Tbx21 it was -0.195 (inactive); in that of CGACGAAGUGGUCGGAAUUTT against Cryzl1, 2.1 (active). In the case of CCAAGAUUCUCCUGAAUUATT against Plod2 it was -0.183 (inactive); in that of GGCACCUUGGAGUUACAUATT against Pcdha10, -0.24 (inactive); in that of CGUGAACUUUCAGAGCAGGTT against Rrp36, 0.124 (inactive). With GGUCGCUACAAGAUGACUUTT against Hapln4 the figure was 0.289 (inactive); with GGAUGAAGGAACUAAAUAUTT against Cog3, -2.15 (active). In the case of GGGACAAUACCAAUUUCUCTT against Car15, the z-score is -0.209 (inactive).

Regarding GGAAGACAUAUUAACUACUTT against Gpr37, the z-score was 0.544 (inactive). In the case of GGAAGAGCAGGCAUCCAUATT against Ranbp10 it was -0.294 (inactive); in that of GGAUGUCUCGGAACUAAGGTT against Med28, -0.571 (inactive). Take GCACUUUGUAUGUCUAUCUTT against Tnfaip1: the z-score was 2.28 (active). With GGUUCAGAAUCAAUACGAGTT against Krt2 the figure was -0.909 (inactive); with GCCUGCCUACGAGAUCAACTT against Mgp, -0.0804 (inactive). In the case of CCCUAACCUCAUUUCAUGUTT against Vmn1r63 it was -1.01 (inactive). With GGAAACGAUGACAUUUCAATT against Pnrc2 the figure was 0.0147 (inactive).

Turning to GGUCUUUUGUAAAAACCCUTT against Sytl2, the z-score is 0.099 (inactive). In the case of GGUGAGUUAUAAAAGACCATT against Pex12 it was -0.0509 (inactive). In the case of GGAAAUACCCACCUUAUACTT against Efhc2 it was 2.51 (active); in that of GGCAGUACUGUCCAGAUGATT against Gsdma2, -2.12 (active); in that of GGAUCCUGCUCAAAAAAGUTT against Arxes1, -0.431 (inactive). For GGACAAUGCUAAUGAGACCTT against Gcsam, the z-score was -0.176 (inactive). In the case of GGACUGGUUCAUCCUUGUGTT against G6pc it was 0.922 (inactive); in that of CCGUCUUCUGCUGUGGAACTT against Ctrc, 2.6 (active); in that of GGAUUCCACAAUUUUUGUATT against Ncoa6, -0.399 (inactive).

As for GGCACAAGAGCAAAGGCUUTT against Gmppb, the z-score is -0.575 (inactive). For the sequence GGUCCCUAGCACUAUUUUUTT against Hes6, the z-score was 1.04 (inactive).

In the case of GCAUUAUCUGUGAAAAUCCTT against En2, the z-score was 0.262 (inactive). Take GGUUCAUUGUGUCUCUGGCTT against Grk1: the z-score is -0.378 (inactive). As to GCACGUCCAUUCUGCUUUCTT against Smco4, the z-score is 2.4 (active). As for GCUACAAGACUUUUACCAGTT against Tnfsf18, the z-score was -0.0821 (inactive). For GGGACAAGAUCUGAACUUCTT against Rgl3, the z-score was -0.36 (inactive). Consider GGCAAGUCUGUGUGCAGAUTT against Olfr267, for which the z-score was 0.579 (inactive).

On to GGCAUGUGGUUGAAGGCCUTT against Fank1, for which the z-score is -0.337 (inactive). With GGUGGUGAGAUAGAGAAAUTT against C1qc the figure was -0.115 (inactive); with GGAGAGCUGCAUGAUUUCATT against Efcab2, 3.67 (active); with GGAAGUGCUUUGAAGAAGATT against Strip2, 1.21 (inactive). With GGAGGGAGCAGAUUGAAACTT against Eri2 the figure was -0.281 (inactive); with GCUAUUCAAUGGACCAGAATT against Olfr490, -2.26 (active); with GUGGAUUAGGGAAUUUCAUTT against Mrgprb1, 1.84 (inactive).

Turning to GGACAAAACCUCAGUUGAUTT against Bves, the z-score is 1.05 (inactive). CCAAAGAUACCAUUUUGCATT against Lypd8: the z-score is 0.599 (inactive). With GGAGUAUGUCCAUUGUCACTT against Vmn1r230 the figure was -2.54 (active); with GCAGUAAGUCAGUGCCUCATT against Atxn1, 1.51 (inactive).

For the sequence GGCGGUGGAGGUGAUAUAUTT against Dennd6a, the z-score is -2.01 (active). Consider CCAAUAACUACUCAUACCCTT against Ints1, for which the z-score was 0.105 (inactive).
